Test results reported in PubChem BioAssay (EPA / NIEHS).
Results filed as inconclusive are left out. Active and inactive are the calls of the source. How the source made its calls, unless noted: active means hit-call score of the fitted dose curve at least 0.9, where 1 is the maximum; inconclusive means response in the unintended direction; inactive means score below 0.9.

Key:
[1] = ATG_M_61_CIS: Attagene CIS-FACTORIAL HepG2 Assay for M61 Transcription Factor (Internal Marker) (AID 2282937; active means hit-call score of the fitted dose curve at least 0.9, where 1 is the maximum; inactive means score below 0.9); settings: HepG2 Attagene CIS-FACTORIAL M61 internal marker reporter; actives raise or lower the signal
Summary of the method: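 Human liver HepG2, transient MRTU transfection (cis promoter elements), 24 h compound. Total RNA → oligo(dT) RT → PCR → FAM label → HpaI → CE. Internal background marker; bidirectional fitting, DMSO = baseline.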

[2] = ATG_GRE_CIS: Attagene CIS-FACTORIAL HepG2 Assay for human Glucocorticoid Response Elements (GRE) (AID 2282947; active means hit-call score of the fitted dose curve at least 0.9, where 1 is the maximum; inactive means score below 0.9); settings: HepG2 GRE cis-reporter, Attagene multiplex mRNA; actives raise or lower the signal
Summary of the method: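 HepG2 cells transiently transfected with multiple cis-promoter reporter units measure endogenous TF activity; 24 h compound exposure. Reporter mRNA quantified by RT-PCR, FAM labelling, HpaI digestion and capillary electrophoresis; bidirectional fit vs DMSO baseline.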

[3] = biological target: Hepatocyte nuclear factor 6 (Homo sapiens) (UniProt Q9UBC0); assay: ATG_HNF6_CIS: Attagene CIS-FACTORIAL HepG2 Assay for human Hepatocyte Nuclear Factor 6 (HNF6) (AID 2282952; active means hit-call score of the fitted dose curve at least 0.9, where 1 is the maximum; inactive means score below 0.9); settings: HepG2 Attagene cis-factorial HNF6 reporter transcription; actives raise or lower the signal
Summary of the method: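 Reporter mRNA induction or loss in HepG2 after 24 h exposure; transient cis-MRTU transfection; fragments quantified by capillary electrophoresis; bidirectional analysis, DMSO as negative control.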

[4] = ATG_MRE_CIS: Attagene CIS-FACTORIAL HepG2 Assay for human Metal Responsive Element (MRE) (AID 2282954; active means hit-call score of the fitted dose curve at least 0.9, where 1 is the maximum; inactive means score below 0.9); settings: HepG2 MRE cis-reporter transcription, Attagene multiplex; actives raise or lower the signal
Summary of the method: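 HepG2 cells transiently transfected with multiple cis-element reporter units measure endogenous MTF1-driven transcription. After 24 h compound exposure, reporter mRNA is quantified by RT-PCR with 6-FAM labelling, HpaI digestion and capillary electrophoresis; bidirectional fits versus DMSO.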

[5] = ATG_PBREM_CIS: Attagene CIS-FACTORIAL HepG2 Assay for human Phenobarbital-responsive Enhancer Module (PBREM) (AID 2282955; active means hit-call score of the fitted dose curve at least 0.9, where 1 is the maximum; inactive means score below 0.9); settings: HepG2 PBREM cis-reporter, Attagene multiplexed transcription; actives raise or lower the signal
Summary of the method: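 Endogenous transcription factors in human liver HepG2 cells drive a PBREM cis-element reporter, whose transcript level after 24 h treatment is quantified by RT-PCR with capillary electrophoresis; activity fitted in both directions against DMSO.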

[6] = ATG_RORE_CIS: Attagene CIS-FACTORIAL HepG2 Assay for human RAR-related Orphan Receptor Element (RORE) (AID 2282959; active means hit-call score of the fitted dose curve at least 0.9, where 1 is the maximum; inactive means score below 0.9); settings: HepG2 Attagene cis-factorial RORE reporter, mRNA; actives raise or lower the signal
Summary of the method: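 Transient MRTU transfection of human HepG2 liver cells (FuGene 6); 24 h compound exposure; TriZol RNA, oligo(dT) RT, PCR, FAM labeling, HpaI cut, CE fragment analysis. DMSO = negative control/baseline.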

[7] = ATG_M_06_TRANS: Attagene TRANS-FACTORIAL HepG2 Assay for M06 Transcription Factor (Internal Marker) (AID 2282983); settings: HepG2 Attagene TRANS M06 internal marker reporter
Summary of the method: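 Measured by capillary electrophoresis of fluorescently labelled RT-PCR products, this endpoint reflects reporter mRNA in HepG2 cells harbouring exogenous NR-GAL4 reporter constructs after 24 h exposure, with DMSO as baseline.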

[8] = biological target: Myc proto-oncogene protein (Homo sapiens) (UniProt P01106); assay: ATG_Myc_CIS: Attagene CIS-FACTORIAL HepG2 Assay for human Myelocytomatosis (Myc) Proto-Oncogene Transcription Factor (AID 2282990; active means hit-call score of the fitted dose curve at least 0.9, where 1 is the maximum; inactive means score below 0.9); settings: HepG2, Attagene cis-reporter transcription factor activity; actives raise or lower the signal
Summary of the method: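 DMSO-normalised, bidirectionally fitted reporter mRNA signal. HepG2 cells transfected with cis reporter constructs, treated 24 h; transcripts detected by RT-PCR, 6-FAM primer extension and CE.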

[9] = ATG_NF_kB_CIS: Attagene CIS-FACTORIAL HepG2 Assay for human Nuclear Factor Kappa B (NF-kB) (AID 2282991; active means hit-call score of the fitted dose curve at least 0.9, where 1 is the maximum; inactive means score below 0.9); settings: HepG2 Attagene cis-factorial NF-kB reporter mRNA; actives raise or lower the signal
Summary of the method: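 Transient MRTU transfection of human HepG2 liver cells → 24 h chemical exposure → total RNA, oligo(dT) RT → PCR, 6-FAM primer extension, HpaI digest 2 h 37 C → CE fragment analysis. Bidirectional fitting, DMSO negative control.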

[10] = biological target: Cellular tumor antigen p53 (Homo sapiens) (UniProt P04637); assay: TOX21_p53_BLA_p3_ratio: Tox21 HCT-116 p53 Agonism Beta-lactamase Assay, Ratio, Phase 3 (AID 2283596)
Summary of the method: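 HCT116 p53-bla cells (4000/well) given compound in DMSO (217-fold dilution) after 5 h, incubated 16 h at 37C. CCF4-AM substrate 2 h at room temperature; 460/530 nm emission ratio, gain fitted against DMSO.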

[11] = biological target: Cellular tumor antigen p53 (Homo sapiens) (UniProt P04637); assay: TOX21_p53_BLA_p5_ratio: Tox21 HCT-116 p53 Agonism Beta-lactamase Assay, Ratio, Phase 5 (AID 2283599)
Summary of the method: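 HCT-116 cells carrying a p53-inducible beta-lactamase reporter were seeded at 4000 cells/well and dosed after 5 h with compound in DMSO (217-fold dilution). After 16 h at 37C, CCF4-AM substrate was added for 2 h, and the 460/530 nm emission ratio was scored as gain-of-signal versus DMSO.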

[12] = biological target: Cellular tumor antigen p53 (Homo sapiens) (UniProt P04637); assay: TOX21_p53_BLA_p4_ratio: Tox21 HCT-116 p53 Agonism Beta-lactamase Assay, Ratio, Phase 4 (AID 2283601)
Summary of the method: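 HCT116 cells carrying an inducible beta-lactamase reporter were plated at 4000 cells/well, rested 5 h, then exposed to compounds in DMSO (217-fold dilution) for 16 h at 37C. CCF4-AM substrate was loaded 2 h at room temperature; 460/530 nm emission ratio scored gain-of-signal versus DMSO.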

[13] = biological target: Paired box protein Pax-6 (Homo sapiens) (UniProt P26367); assay: ATG_Pax6_CIS: Attagene CIS-FACTORIAL HepG2 Assay for human Paired Box 6 (PAX6) (AID 2282956; active means hit-call score of the fitted dose curve at least 0.9, where 1 is the maximum; inactive means score below 0.9); settings: HepG2 CIS-FACTORIAL PAX6 reporter transcription, RNA readout; actives raise or lower the signal
Summary of the method: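 HepG2 cells transiently transfected with cis-promoter-driven multiplexed reporter units sensing endogenous transcription factor activity; 24 h chemical exposure. Reporter mRNA quantified by RT-PCR, 6-FAM labelling, HpaI digestion and capillary electrophoresis; bidirectional fit versus DMSO baseline.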

[14] = biological target: Hepatocyte nuclear factor 4-alpha (Homo sapiens) (UniProt P41235); assay: ATG_HNF4a_TRANS: Attagene TRANS-FACTORIAL HepG2 Assay for human Hepatocyte Nuclear Factor 4 alpha (HNF4a) (AID 2282982); settings: HepG2 HNF4a transactivation reporter, mRNA readout
Summary of the method: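 HepG2 cells transiently transfected with multiplexed GAL4-UAS reporter units responsive to chimeric NR-GAL4 proteins; compound exposure 24 h. Reporter mRNA quantified by RT-PCR, 6-FAM labelling, HpaI digestion and capillary electrophoresis; gain of signal versus DMSO baseline.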

[15] = biological target: human Peroxisome Proliferator-activated Receptor alpha (PPARa), PPARA (gene 5465) (UniProt Q07869); assay: ATG_PPARa_TRANS: Attagene TRANS-FACTORIAL HepG2 Assay for human Peroxisome Proliferator-activated Receptor alpha (PPARa) (AID 2283001);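 on AC50: potency for gain of reporter signal over DMSO so agonist or activator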
Summary of the method: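 HepG2 cells transiently transfected with multiplexed GAL4-UAS reporter units and chimeric NR-Gal4 constructs were dosed for 24 h. Reporter mRNA was measured by RT-PCR with fluorescent labelling and capillary electrophoresis; gain of signal fitted against DMSO.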

[16] = biological target: Peroxisome proliferator-activated receptor gamma (Homo sapiens) (UniProt P37231); assay: ATG_PPARg_TRANS: Attagene TRANS-FACTORIAL HepG2 Assay for human Peroxisome Proliferator-activated Receptor-gamma (PPARg) (AID 2283007)
Summary of the method: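 Transient transfection of HepG2 with GAL4-UAS-driven reporter units; chemical dosing 24 h; total RNA → oligo(dT) RT → PCR with reporter primers → 6-FAM primer extension → HpaI digest 2 h 37 C → capillary electrophoresis. Positive direction vs DMSO.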

[17] = biological target: Nuclear receptor subfamily 1 group I member 2 (Homo sapiens) (UniProt O75469); assay: ATG_PXR_TRANS: Attagene TRANS-FACTORIAL HepG2 Assay for human Pregnane X Receptor (PXR) (AID 2283008)
Summary of the method: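 HepG2 cells transiently transfected with GAL4-UAS reporter units and PXR-Gal4 chimera, exposed 24 h. Reporter mRNA quantified by RT-PCR, fluorescent labelling, HpaI digestion and capillary electrophoresis; gain of signal vs DMSO.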

[18] = biological target: Cellular tumor antigen p53 (Homo sapiens) (UniProt P04637); assay: TOX21_p53_BLA_p2_ratio: Tox21 HCT-116 p53 Agonism Beta-lactamase Assay, Ratio, Phase 2 (AID 2283592)
Summary of the method: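 An inducible beta-lactamase reporter in HCT116 cells signals p53 pathway activation. After 16 h chemical exposure at 37C, cells load CCF4-AM substrate for 2 h at room temperature; activity is the cleaved/uncleaved emission ratio relative to DMSO.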

[19] = TOX21_p53_BLA_p5_viability: Viability Assessment in the Tox21 HCT-116 p53 Agonism Beta-lactamase Assay, Phase 5 (AID 2283600)
Summary of the method: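 Counter-readout for cytotoxicity: ATP-dependent luminescence from CellTiter-Glo, read in the beta-lactamase wells after 30 min at RT, following a 16 h compound exposure at 37C.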

[20] = biological target: human Retinoid X Receptor beta (RXRb), RXRB (gene 6257) (UniProt P28702); assay: ATG_RXRb_TRANS: Attagene TRANS-FACTORIAL HepG2 Assay for human Retinoid X Receptor beta (RXRb) (AID 2283013)
Summary of the method: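 Multiplexed TRANS reporter assay in HepG2; 24 h dosing; reporter mRNA by RT-PCR/CE fluorescence; gain-of-signal relative to DMSO.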

Measured: AC50

Chain of human Peroxisome Proliferator-activated Receptor alpha (PPARa), PPARA (gene 5465) (Q07869 whole entry, looked up, the tested form may be a part): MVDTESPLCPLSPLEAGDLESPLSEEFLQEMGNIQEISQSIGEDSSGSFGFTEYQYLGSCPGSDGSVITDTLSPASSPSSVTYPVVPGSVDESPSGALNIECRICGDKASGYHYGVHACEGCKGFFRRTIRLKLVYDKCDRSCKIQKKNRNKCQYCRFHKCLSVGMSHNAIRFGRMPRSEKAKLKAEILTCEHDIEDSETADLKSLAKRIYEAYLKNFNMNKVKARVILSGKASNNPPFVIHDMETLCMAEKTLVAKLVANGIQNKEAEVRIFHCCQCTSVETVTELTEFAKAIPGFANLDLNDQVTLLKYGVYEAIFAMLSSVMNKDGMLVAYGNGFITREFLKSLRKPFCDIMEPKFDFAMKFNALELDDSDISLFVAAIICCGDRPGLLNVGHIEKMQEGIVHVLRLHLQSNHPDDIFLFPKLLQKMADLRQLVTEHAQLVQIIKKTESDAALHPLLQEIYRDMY
Chain of Myc proto-oncogene protein (Homo sapiens) (P01106 whole entry, looked up): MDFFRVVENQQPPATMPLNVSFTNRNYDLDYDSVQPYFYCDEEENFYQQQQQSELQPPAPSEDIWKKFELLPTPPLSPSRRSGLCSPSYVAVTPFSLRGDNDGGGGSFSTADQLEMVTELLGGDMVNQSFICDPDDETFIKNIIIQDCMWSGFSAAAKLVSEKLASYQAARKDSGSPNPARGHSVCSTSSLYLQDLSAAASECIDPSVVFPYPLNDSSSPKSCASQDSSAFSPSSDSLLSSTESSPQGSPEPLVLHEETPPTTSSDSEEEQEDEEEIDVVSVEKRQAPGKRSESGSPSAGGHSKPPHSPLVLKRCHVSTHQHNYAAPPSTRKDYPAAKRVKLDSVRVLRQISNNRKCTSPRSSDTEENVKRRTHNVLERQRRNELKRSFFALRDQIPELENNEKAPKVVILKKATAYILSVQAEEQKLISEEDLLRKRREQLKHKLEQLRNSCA
Chain of human Retinoid X Receptor beta (RXRb), RXRB (gene 6257) (P28702 whole entry, looked up): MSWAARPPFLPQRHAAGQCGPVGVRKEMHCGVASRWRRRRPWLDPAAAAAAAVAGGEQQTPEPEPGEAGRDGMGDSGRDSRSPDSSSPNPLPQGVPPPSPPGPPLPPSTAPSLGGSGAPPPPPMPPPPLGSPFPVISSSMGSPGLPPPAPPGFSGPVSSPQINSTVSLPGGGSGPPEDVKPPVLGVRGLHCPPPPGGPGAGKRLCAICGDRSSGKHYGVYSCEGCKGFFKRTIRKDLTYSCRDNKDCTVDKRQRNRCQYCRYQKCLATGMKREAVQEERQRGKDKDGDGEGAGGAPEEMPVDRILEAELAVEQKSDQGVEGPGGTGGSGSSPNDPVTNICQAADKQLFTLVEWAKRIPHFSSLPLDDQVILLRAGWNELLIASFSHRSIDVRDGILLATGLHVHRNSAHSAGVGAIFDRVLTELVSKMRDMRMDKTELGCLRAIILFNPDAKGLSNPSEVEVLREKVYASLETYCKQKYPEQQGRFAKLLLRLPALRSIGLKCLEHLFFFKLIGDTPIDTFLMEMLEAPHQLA
Chain of Nuclear receptor subfamily 1 group I member 2 (Homo sapiens) (O75469 whole entry, looked up, the tested form may be a part): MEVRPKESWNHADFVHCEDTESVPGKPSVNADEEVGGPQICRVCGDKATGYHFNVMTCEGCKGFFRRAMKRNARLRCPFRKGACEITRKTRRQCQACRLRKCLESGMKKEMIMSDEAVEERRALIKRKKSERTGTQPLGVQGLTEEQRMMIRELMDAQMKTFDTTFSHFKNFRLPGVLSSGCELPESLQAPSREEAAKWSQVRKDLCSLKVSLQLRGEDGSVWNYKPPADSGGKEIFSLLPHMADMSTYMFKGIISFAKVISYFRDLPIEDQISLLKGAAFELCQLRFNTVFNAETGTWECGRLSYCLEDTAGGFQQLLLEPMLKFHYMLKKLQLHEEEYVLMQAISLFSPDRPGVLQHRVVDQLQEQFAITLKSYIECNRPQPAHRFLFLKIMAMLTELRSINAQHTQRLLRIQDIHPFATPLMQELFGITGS
Chain of Hepatocyte nuclear factor 6 (Homo sapiens) (Q9UBC0 whole entry, looked up, the tested form may be a part): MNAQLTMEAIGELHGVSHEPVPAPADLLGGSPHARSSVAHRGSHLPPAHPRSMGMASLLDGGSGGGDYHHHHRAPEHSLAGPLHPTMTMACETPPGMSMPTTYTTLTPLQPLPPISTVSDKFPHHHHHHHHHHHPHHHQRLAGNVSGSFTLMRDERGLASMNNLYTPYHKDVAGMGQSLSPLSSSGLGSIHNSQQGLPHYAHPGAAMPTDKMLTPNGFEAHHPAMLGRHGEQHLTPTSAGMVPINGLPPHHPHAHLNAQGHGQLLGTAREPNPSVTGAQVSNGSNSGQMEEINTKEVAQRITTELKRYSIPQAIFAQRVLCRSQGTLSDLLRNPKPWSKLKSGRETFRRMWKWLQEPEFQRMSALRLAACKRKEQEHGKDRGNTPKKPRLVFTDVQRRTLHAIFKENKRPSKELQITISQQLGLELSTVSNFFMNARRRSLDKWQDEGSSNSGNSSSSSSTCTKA
Chain of Cellular tumor antigen p53 (Homo sapiens) (P04637 whole entry, looked up): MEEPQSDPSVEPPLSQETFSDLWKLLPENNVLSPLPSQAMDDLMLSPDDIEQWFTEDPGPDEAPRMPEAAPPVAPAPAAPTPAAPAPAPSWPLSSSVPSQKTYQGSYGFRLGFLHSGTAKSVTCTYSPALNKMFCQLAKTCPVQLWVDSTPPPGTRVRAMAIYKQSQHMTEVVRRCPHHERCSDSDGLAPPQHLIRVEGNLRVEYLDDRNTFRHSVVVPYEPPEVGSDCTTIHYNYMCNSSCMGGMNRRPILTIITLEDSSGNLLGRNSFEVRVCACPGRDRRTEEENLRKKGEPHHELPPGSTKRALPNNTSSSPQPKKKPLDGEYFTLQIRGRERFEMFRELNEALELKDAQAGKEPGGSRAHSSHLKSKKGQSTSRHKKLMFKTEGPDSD
Chain of Peroxisome proliferator-activated receptor gamma (Homo sapiens) (P37231 whole entry, looked up, the tested form may be a part): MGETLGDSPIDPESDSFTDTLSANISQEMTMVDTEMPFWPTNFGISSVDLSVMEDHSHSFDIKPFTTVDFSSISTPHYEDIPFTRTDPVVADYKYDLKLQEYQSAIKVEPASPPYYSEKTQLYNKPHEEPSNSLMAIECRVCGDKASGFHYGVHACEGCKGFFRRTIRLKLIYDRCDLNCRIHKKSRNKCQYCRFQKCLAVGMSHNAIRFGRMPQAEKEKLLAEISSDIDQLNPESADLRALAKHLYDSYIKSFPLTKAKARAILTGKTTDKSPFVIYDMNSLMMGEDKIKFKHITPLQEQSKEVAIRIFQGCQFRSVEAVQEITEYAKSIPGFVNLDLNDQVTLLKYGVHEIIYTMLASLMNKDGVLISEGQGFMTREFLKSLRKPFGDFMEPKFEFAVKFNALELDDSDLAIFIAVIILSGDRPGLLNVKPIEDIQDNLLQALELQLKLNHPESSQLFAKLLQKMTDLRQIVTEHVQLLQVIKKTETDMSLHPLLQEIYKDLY
Chain of Paired box protein Pax-6 (Homo sapiens) (P26367 whole entry, looked up): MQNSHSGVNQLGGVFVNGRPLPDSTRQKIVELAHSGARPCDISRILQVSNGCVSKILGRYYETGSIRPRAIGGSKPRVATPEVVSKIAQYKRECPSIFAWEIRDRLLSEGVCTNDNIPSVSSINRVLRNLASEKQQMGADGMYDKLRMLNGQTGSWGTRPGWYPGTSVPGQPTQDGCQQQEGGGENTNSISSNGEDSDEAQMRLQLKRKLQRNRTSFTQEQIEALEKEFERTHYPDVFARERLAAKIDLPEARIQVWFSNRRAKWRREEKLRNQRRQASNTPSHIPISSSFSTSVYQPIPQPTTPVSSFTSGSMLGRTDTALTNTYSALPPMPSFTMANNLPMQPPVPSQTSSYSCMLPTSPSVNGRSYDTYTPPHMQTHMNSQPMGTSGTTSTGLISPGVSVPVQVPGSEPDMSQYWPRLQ
Chain of Hepatocyte nuclear factor 4-alpha (Homo sapiens) (P41235 whole entry, looked up, the tested form may be a part): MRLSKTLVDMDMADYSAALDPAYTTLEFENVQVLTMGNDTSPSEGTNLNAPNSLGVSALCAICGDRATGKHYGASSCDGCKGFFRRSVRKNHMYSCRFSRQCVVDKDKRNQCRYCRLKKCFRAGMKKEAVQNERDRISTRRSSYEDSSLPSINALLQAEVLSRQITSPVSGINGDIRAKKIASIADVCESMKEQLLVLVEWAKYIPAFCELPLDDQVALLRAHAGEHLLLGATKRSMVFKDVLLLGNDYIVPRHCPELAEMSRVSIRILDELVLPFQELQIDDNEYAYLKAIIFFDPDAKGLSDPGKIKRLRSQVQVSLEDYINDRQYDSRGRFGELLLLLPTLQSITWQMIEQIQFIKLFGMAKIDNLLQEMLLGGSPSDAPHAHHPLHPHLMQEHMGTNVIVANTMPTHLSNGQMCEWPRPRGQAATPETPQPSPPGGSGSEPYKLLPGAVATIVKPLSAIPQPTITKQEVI

CNC(=N[N+](=O)[O-])NCC1CCOC1 (centres undefined)
not listed: [13] | [14] | [15] | [16] | [17] | [18] | [19] | [20]
inactive: all other assays above

N#Cc1cc(I)c(O)c(I)c1
active: [15] 8.29 µM | [16] 10.7 µM | [18] 9.91 µM | [10] 6.09 µM | [11] 55.8 µM | [12] 13.9 µM
not listed: [6] | [7] | [20]
inactive: all other assays above

CC(Cc1ccc(C(C)(C)C)cc1)CN1C[C@@H](C)O[C@@H](C)C1 (some centres undefined)
active: [5] 12.8 µM | [9] 21 µM | [16] 21.7 µM | [17] 4.52 µM
not listed: [4] | [11]
inactive: all other assays above

CC(C)CCCCCCCOC(=O)c1ccccc1C(=O)OCCCCCCCC(C)C
inactive: [1] | [2] | [3] | [4] | [5] | [13] | [6] | [17] | [18] | [11]

O=P(O)(Oc1ccccc1)Oc1ccccc1
not listed: [1] | [4] | [7] | [11] | [19]
inactive: all other assays above

CCCCCc1cc(O)cc(O)c1
active: [13] 146 µM | [16] 10.5 µM | [17] 11.1 µM
not listed: [1] | [2] | [4] | [6] | [18] | [19]
inactive: all other assays above

CCC(C)c1cc([N+](=O)[O-])cc([N+](=O)[O-])c1OC(=O)C=C(C)C (centres undefined)
active: [4] 27.5 µM | [13] 37.1 µM | [16] 1.05 µM | [17] 1.6 µM | [18] 13.8 µM | [10] 13.9 µM | [11] 10.3 µM | [12] 14.3 µM
not listed: [3] | [8] | [19]
inactive: all other assays above

C#CC1(O)CCCCC1
inactive: [6] | [7] | [9] | [20] | [18] | [10] | [11] | [12]

Nc1ccc([N+](=O)[O-])cc1N
not listed: [2] | [4] | [5] | [6] | [9] | [15]
inactive: all other assays above

O=S(=O)(O)O
inactive: [1] | [3] | [4] | [13] | [7] | [8] | [15] | [17] | [20]
